The list is not random: actives were taken first. Their share in the collection is about 9.6%.
Autophagy mod – autophagy modulators in MEF cells, primary screen, imaging, high-content, MEF GFP-LC3; MEF GFP-LC3 puncta imaging; test concentration mostly 10 µM; calls only at 10 µM (by protocol); 190,000 compounds, 0.98% hits; AID 463193, 2010;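 active = percentage of spot-positive cells more than 3 SD above its plate mean, without a fluorescence outlier flag or 80% toxicity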;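 note: spot-positive cell cutoff set from DMSO-treated cells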
Insulin prom inh – inhibitors of insulin promoter-driven GFP, primary screen, imaging, TRM-6 cells (human fetal islet line), eGFP reporter, cell count; reporter expression induced with tamoxifen; inhibition, % at 2 µM; 130,000 compounds, 0.9% hits; AID 1273, 2008;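 active = inhibition above the mean plus 3 SD, with well images judged a real hit on visual review, cut at about 60% in these data, passing the limit was not always enough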
Lmaj promast – Leishmania major promastigote growth inhibition, primary screen; inhibition, % at 10 µM; Leishmania major promastigotes, resazurin fluorescence viability; 200,000 compounds, 9% hits; in the data active = inhibition above about 50%;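 note: promastigotes grown with compound for 44 hours at 28 °C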
bCat KO growth – primary screen for growth suppressors in beta-catenin knockout HCT116 cells (colon tumor, human); viability, % at 10 µM; HCT116 beta-catenin knockout viability, CellTiter-Glo, 60 h; active compounds read low; 140,000 compounds, 1.5% hits;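 active = viability at or under a set limit, the compound median less 4 SD, cut at about 6% in these data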;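 note: 0% = Hyamine 1622 control at 20 µM and 100% = untreated cell control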
PTEN del growth – growth suppression of PTEN-null HCT116, primary screen, cell-based, CellTiter-Glo | AID 827, 2007 | HCT116 PTEN-null viability, 60 h; active compounds read low | 140,000 compounds, 1.2% hits | viability, % at 10 µM;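 active = viability at or below a set limit, 4 SD under the median of all tested compounds, cut at about 3.7% in these data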;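 note: PTEN knockout HCT116 line with beta catenin targeted HCT116 as companion control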
Insulin prom up – insulin promoter activators in MIN6 cells, imaging, high-content screening, mouse beta cells; z-score at 5 µM; 190,000 compounds, 0.3% hits; AID 1625, 2009; MIN6 insulin promoter-GFP reporter; active compounds read high;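 active = z-score above 3 at 5 µM with at least 500 cells counted in the well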
* hit, by the source's call; i = inactive; u = inconclusive; x = not tested or not shown; + = active, no number.

SMILES | Autophagy mod | Insulin prom inh | Lmaj promast | bCat KO growth | PTEN del growth | Insulin prom up
CCOCCCNS(=O)(=O)c1ccc(NC(=O)c2ccc([N+](=O)[O-])cc2Cl)cc1 | i | 29 | 74* | 86 | 79 | 1.2
CCCCCOC(=O)Nc1ccc(S(=O)(=O)Nc2cccc([N+](=O)[O-])c2)cc1 | i | 37 | 62* | 92 | 85 | -0.17
CC(=O)c1ccc(NC(=O)C(C)N2CCN(C/C=C/c3ccccc3)CC2)cc1 (stereo unspecified) | i | -9 | 86* | x | x | -0.94
CS(=O)(=O)N1CCN(CC2CC3C=CC2C3)CC1 (stereo unspecified) | i | 13 | 93* | 104 | 96 | -0.09
Cc1ccc(NC(=O)COC(=O)Cn2nc(C)c([N+](=O)[O-])c2C)c([N+](=O)[O-])c1 | i | -6 | 36 | 98 | 91 | 0.43
CC(C)n1nc(C(=O)Nc2ccccc2N2CCOCC2)c2ccccc2c1=O | i | -41 | 87* | 70 | 46 | -1.2
COc1ccc(-c2ccc(CO)o2)cc1N | + | x | -7 | x | x | -0.15
Cc1cccc(C)c1OCCOCCN1CCN(C)CC1 | i | -16 | 4 | 79 | 89 | 1.6
COCCOC(=O)C(C#N)c1nc2ccccc2nc1N1CCN(Cc2ccccc2)CC1 (stereo unspecified) | i | x | 17 | 76 | 76 | 0.26
O=C(NC(Nc1nc2ccc([N+](=O)[O-])cc2s1)(C(F)(F)F)C(F)(F)F)c1ccccc1Cl | i | x | 100* | 1.7* | 1.4* | u
COc1ccc(CC2S/C(=C(\C#N)C(=O)NCc3ccco3)N(c3ccc(C)cc3)C2=O)cc1 (stereo unspecified) | i | 0 | -3 | 77 | 82 | -0.03
O=C(Nc1ccc(F)cc1F)C1(c2cccs2)CCOCC1 | i | 11 | 0 | x | x | -0.05
O=C(NCCCN1CCOCC1)c1cc2ccccc2o1 | i | -3 | 79* | 90 | 94 | 0.16
COC(=O)C1=CN(C(C)C)C=C(C(=O)OC)C1c1cc(Br)c(OC)c(OC)c1 | i | -2 | 100* | 80 | 73 | -0.85
CCc1ccc(-c2nc(CN3CCCC(C(=O)NCCc4ccc(OC)c(OC)c4)C3)c(C)o2)cc1 (stereo unspecified) | i | -121 | 83* | 1.9* | 3.0* | x
COc1cccc(N/C(N)=N/c2nc(CSc3ccccn3)cc(=O)[nH]2)c1 | + | -464 | 23 | x | x | 0.07
O=[N+]([O-])c1cccc(-c2nc(NCc3ccccc3)c3ccccc3n2)c1 | i | -322 | 58* | 69 | 85 | -0.37
CC1=CC(C)(C)N(S(=O)(=O)c2ccc(F)cc2)c2ccc(C)cc21 | i | -7 | 23 | 15 | 14 | x
NC(=O)C1CCCN(S(=O)(=O)c2ccccc2)C1 (stereo unspecified) | i | 29 | -3 | 87 | 88 | 0.39
O=C(/C=C/c1ccncc1)c1ccc2c(c1)OCCO2 | i | x | 100* | x | x | 0.05
O=C(CC(=O)c1cc(Cl)ccc1O)c1ccccc1 | i | -40 | 99* | 16 | 22 | -0.62
CCOC(=O)CSc1nnc(CNC(=O)c2cc(OCC)c(OCC)c(OCC)c2)n1C | i | x | -6 | 94 | 94 | -0.54
COc1ccc(/C=N/NC(=O)CCNc2n[nH]c(=O)[nH]c2=O)c(OC)c1 | + | 3 | -3 | x | x | 1.3
Cc1ccc(Cn2c(CN(C)Cc3ccccc3)nc3c2c(=O)n(C)c(=O)n3C)cc1 | i | 57 | 73* | 65 | 75 | 2.1
Oc1ccccc1N=Nc1nc(-c2ccccc2)c(-c2ccccc2)[nH]1 | i | -1 | 100* | 10 | 12 | -5.9
SMILES | Autophagy mod | Insulin prom inh | Lmaj promast | bCat KO growth | PTEN del growth | Insulin prom up
COc1ccc(CCN(C)Cc2ccc(OC)c(OCc3ccccc3)c2)cc1OC | i | x | 5 | 68 | 64 | -0.8
Cc1ccc(C(C)C)c(OCc2ccc(C(=O)N/N=C/c3ccc(O)c(O)c3)cc2)c1 | i | -65 | 100* | 28 | 23 | 0.73
CC[n+]1oc(-c2ccccc2)cc1C | i | 39 | -3 | x | x | 0.15
Cc1ccccc1Cn1c(=O)n(CCCC(=O)NCc2ccco2)c(=O)c2sccc21 | i | -29 | 11 | 87 | 96 | 0.39
CC1CCC(C(=O)NC(C(=O)N2CCN(c3ccccn3)CC2)C(C)C)CC1 (stereo unspecified) | i | -14 | -2 | 76 | 84 | 1.1
O=C(Nc1ccc(Oc2ccc(NC(=O)c3ccco3)c(NC(=O)c3ccco3)c2)cc1)c1ccco1 | i | 49 | 98* | 88 | 88 | -1.4
COc1ccc2c(c1)c(=O)c(C(=O)c1ccccc1)cn2Cc1ccc(C)cc1 | i | 7 | 52* | 36 | 28 | 0.15
COc1cccc(NC(=O)c2cc(Cl)nnc2Cl)c1 | i | 47 | 22 | x | x | -0.46
Cc1ccc(C(=O)CC(=O)COc2ccc(Cl)cc2C)cc1 | i | 20 | 91* | 26 | 25 | -0.16
CCOC(=O)C1(CC2CCCCO2)CCN(Cc2nccn2-c2cccc(C)c2)CC1 (stereo unspecified) | i | x | 53* | x | x | -0.38
CCOC(=O)c1c(C)[nH]c(C(=O)N/N=C\c2ccccc2O)c1C | i | x | 100* | 7 | 8 | -3.4
CCN(CCNC(=O)Nc1ccc(Cl)cc1)c1ccccc1 | + | -24 | 96* | 43 | 18 | 1.5
CN1Cc2cc(C(=O)c3ccccc3O)cnc2NC1=O | i | 38 | 5 | 99 | 94 | -0.3
Cc1c(C(=O)OCC(=O)NCCN2C(=O)CSC2=O)oc2c1ccc1ccccc12 | i | -3 | -6 | 91 | 90 | -0.16
CCOC(=O)c1c(NCC2CCCO2)c2ccccc2[nH]c1=O (stereo unspecified) | i | 31 | 4 | 104 | 92 | 0.31
CCc1cc2c(COC(=O)c3c(C)noc3C)cc(=O)oc2cc1O | i | x | 86* | x | x | -0.71
COc1ccc(N2CCN(C(=O)CCCn3c(=O)[nH]c4cc(Cl)ccc4c3=O)CC2)cc1 | i | 74* | -3 | 90 | 91 | 0.01
Cc1cccc(C(=O)N=c2c(C#N)cc3c(=O)n4cccc(C)c4nc3n2Cc2ccco2)c1 | + | -14 | 24 | 92 | 82 | 0.36
CCCCN(CC(=O)NCCOC)C(=O)Cn1nnc2ccccc21 | i | x | 7 | x | x | -0.07
CN(C)S(=O)(=O)Oc1cccc(C(=O)Nc2ccc(Cl)cc2)c1 | i | -40 | 2 | 14 | 20 | -2.1
